Source: PubChem
The list is not random: actives were taken first. Their share in the collection is about 3%.
Bfl-1 A1 inh: caspase 3/7 activation in MEF A1-2A-BIM cells, primary screen, A1 inhibitor project, cell-based, luminescence, HTS; AID 2462, 2010; caspase activation, % (test concentration not listed); 330,000 compounds, 0.066% hits; Caspase-Glo 3/7 luminescence, 3 h; percent of clofoctol response, vehicle zero;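 active means over half of replicate activation scores above 10%, or exactly half above 10 with the replicate mean above 10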
CHT allo act: CHT positive allosteric modulators, primary screen, cell-based, membrane potential dye, choline EC20. High affinity choline transporter 1 (Homo sapiens), Q9GZV3. 310,000 compounds, 0.49% hits. AID 488977, 2010. B-score at 10 µM. CHT-expressing cells; hits give high values; LV-AA mutant CHT in HEK293 cells;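 active means initial fluorescence not abnormally high and integrated response B-score, plate-corrected, over 3 SD above library mean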
Target sequence (Q9GZV3 whole entry, looked up): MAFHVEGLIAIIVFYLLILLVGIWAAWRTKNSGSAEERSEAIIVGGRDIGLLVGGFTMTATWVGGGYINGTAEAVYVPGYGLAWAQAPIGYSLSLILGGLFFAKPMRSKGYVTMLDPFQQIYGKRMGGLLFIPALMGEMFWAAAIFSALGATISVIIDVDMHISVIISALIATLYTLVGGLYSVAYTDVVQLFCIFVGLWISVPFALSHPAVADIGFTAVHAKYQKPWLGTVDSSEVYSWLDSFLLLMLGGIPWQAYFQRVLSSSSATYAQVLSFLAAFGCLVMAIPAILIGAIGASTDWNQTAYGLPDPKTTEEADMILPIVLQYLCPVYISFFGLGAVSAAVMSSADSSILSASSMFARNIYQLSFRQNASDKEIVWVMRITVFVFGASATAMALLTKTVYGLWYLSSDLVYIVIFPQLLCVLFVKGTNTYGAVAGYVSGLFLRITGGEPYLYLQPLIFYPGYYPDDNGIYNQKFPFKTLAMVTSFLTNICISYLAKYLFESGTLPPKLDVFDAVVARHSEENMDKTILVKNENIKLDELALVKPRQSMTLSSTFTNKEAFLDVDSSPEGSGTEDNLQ
NALP1 yeast inh: NALP1 inflammasome inhibitors in reconstituted yeast, colorimetric, S. cerevisiae, triplicate retest; S. cerevisiae NALP1/ASC/caspase-1 growth, X-gal OD620, 72 h; inhibition, % at 10 µM; 280,000 compounds, 0.61% hits; AID 2071, 2009; in the data active means inhibition mostly above about 24%, no sharp cut-off; inactive means mostly below about 32%
SUMO Mot1 rescue: yeast Mot1-301 growth rescue at high temperature, primary screen, SUMOylation pathway inhibitor project, S. cerevisiae, ATP luminescence, 38.5C; S. cerevisiae Mot1-301 growth rescue; percent above DMSO median, 100 means doubled; growth rescue, % at 18.8 µM; 320,000 compounds, 1% hits;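 active means every valid replicate shows activation above 250% relative to neutral control wells; inactive means the rest, any valid replicate at or below 250%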
NALP3 yeast inh: NALP3 inflammasome inhibitors in reconstituted yeast, primary screen, luminescence, uHTS. inhibition, % at 10 µM. Yeast reconstituted NLRP3/ASC/caspase-1, beta-gal luminescence, 24 h. 330,000 compounds, 0.39% hits. AID 2825, 2010;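 active means inhibition of 50% or more; inactive means inhibition below 50%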
CHT inh: inhibitors of human choline transporter CHT; High affinity choline transporter 1 (Homo sapiens), Q9GZV3; CHT-expressing cells, membrane potential dye, choline response; hits give low values; B-score at 10 µM; 310,000 compounds, 0.86% hits;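 active means B-score over 3 SD under the library average, and starting fluorescence ratio not unusually high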;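 further: choline stimulus applied at its EC90 after an EC20 pre-addition; B-score computed on integrated fluorescence ratio after choline addition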
CHT act confirm: CHT activators, confirmation, cell-based, membrane potential dye, duplicate. 2,500 compounds, 91% hits. CHT-expressing cells, membrane potential dye fluorescence (FDSS); % of choline EC20–EC90 response window; HEK293 expressing CHT LV-AA mutant; choline added at its EC20. shares compounds with CHT allo act. activation, % at 10 µM;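 active means primary screen active, with duplicate mean activation above negative control mean plus 3 SD, cut at about 11% in these data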
HEK293 MP dye: membrane potential response in parental HEK293 cells, counter-screen for CHT activator project, cell-based, membrane potential dye. membrane potential dye fluorescence (FDSS); measured after EC20 choline addition. shares compounds with CHT allo act. 2,500 compounds, 62% hits. ratio readout change at 10 µM, hits read low;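 active means duplicate-averaged ratio beyond 3 SD from buffer wells, up or down, though filed actives are nearly all decreases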
Large screens that a line does not name were inactive (follow-up assays come after a bar, where shown).

Cc1ccc(C2CC2C(=O)NNC(=S)Nc2cccc(C)c2)cc1 (configuration not stated)	none
COC(=O)/C=C/c1ccc2c(c1)OCO2	none
Cc1ccn2cc(-c3cccc([N+](=O)[O-])c3)nc2c1	none (no result: SUMO Mot1 rescue) | CHT act confirm 39 | HEK293 MP dye -46
c1cncc(Nc2nc(-c3ccncc3)cs2)c1	CHT allo act 7.5 | CHT act confirm 46 | HEK293 MP dye -49
c1cncc(-c2cn(C[C@H]3CC[C@@H]([C@@H]4CC[C@H](Cn5cc(-c6cccnc6)nn5)O4)O3)nn2)c1	none
COc1ccc(NC(=S)NNC(=O)C2CC2c2ccc(C)cc2)cc1 (configuration not stated)	none
Clc1ccccc1-c1nn2c(-c3ccccn3)nnc2s1	none | CHT act confirm 43 | HEK293 MP dye -38
Cc1cc(O)c(C(=O)/C=C/c2ccc(Cl)cc2)c(=O)o1	none
CSCCC(NS(=O)(=O)c1ccc(Cl)cc1)C(=O)OCC(=O)NC1CC1 (configuration not stated)	none
CC(C)N1CCC(N2CCN(Cc3cc(F)ccc3-n3cccn3)CC2CCO)CC1 (configuration not stated)	none | CHT act confirm 73 | HEK293 MP dye -55
C/C(=N\NC(=O)Cc1ccc(Cl)cc1)c1ccccc1O	none
Cc1ccc(N(CCC#N)C(=O)COC(=O)C2=COCCO2)cc1	none (no result: NALP1 yeast inh)
CCN(CC)C(=O)Cn1nc(-c2ccc(Cl)cc2)c2ccccc2c1=O	none
O=C(c1cccc(C(F)(F)F)c1)C1CCCN(Cc2cccn2-c2ccccn2)C1 (configuration not stated)	CHT allo act 12 | CHT act confirm inactive | HEK293 MP dye inactive
CCOc1ccc(S(=O)(=O)Nc2cccc(C(=O)NCCCn3ccnc3)c2)cc1	none (no result: CHT allo act, NALP1 yeast inh, CHT inh)
Cc1cccc(/C(N)=N/OC(=O)Cc2ccccc2)c1	none
Cc1ccc(NC(=S)NC2CCCC2)c(C)c1	none
C[C@]12C=CC(=O)C=C1CC[C@@H]1C2=CC[C@]2(C)[C@@H](C(=O)CN3CCN(c4cc(N5CCCC5)nc(N5CCCC5)n4)CC3)CC[C@@H]12	CHT allo act 8.21 (no result: NALP1 yeast inh) | CHT act confirm 48.5 | HEK293 MP dye -75.7
COc1ccc(C2=NCCc3cc(OC)c(OC)cc32)cc1	CHT allo act 7.5 | CHT act confirm 27 | HEK293 MP dye -92
c1ccc2[nH]c(NCCCN3CCOCC3)nc2c1	CHT allo act 6.35 | CHT act confirm 38.4 | HEK293 MP dye -33.2
CCOc1ccc(-c2nnc(N(CC)C(=O)C3CCC3)s2)cc1	none
CCN(CC)CCCN(C(=O)c1cccs1)c1nc(-c2ccc(OC)cc2)cs1	CHT allo act 6.3 | CHT act confirm 48 | HEK293 MP dye -47
Cc1ccc(S(=O)(=O)N(C)C)cc1NC(=S)NC(=O)C12CC3CC(CC(C3)C1)C2	none | CHT act confirm inactive | HEK293 MP dye inactive
CCOC(=O)c1sc2nccc(OC)c2c1N=CN(C)C	CHT allo act 6.6 | CHT act confirm 63 | HEK293 MP dye -35
COc1cnc(-c2ccccn2)nc1N(C)C	none | CHT act confirm 33.0 | HEK293 MP dye -35.6
CN(CC(=O)Nc1sccc1C(N)=O)S(=O)(=O)c1ccc(Cl)cc1	none (no result: CHT allo act, NALP1 yeast inh, CHT inh)
C#CCOCCOCCOCCNc1nc(N2CCN(C(=O)[C@H](CCCCN)n3cc([C@@H](N)C(C)CC)nn3)CC2)nc(N2CCN(C(=O)[C@H](CCCCN)n3cc([C@@H](N)CC(C)C)nn3)CC2)n1 (some centres not stated)	CHT allo act 6.5 | CHT act confirm 38 | HEK293 MP dye -37
Cc1c(CN2CCC(Oc3ccc(C(=O)N4CCCCC4)cc3)CC2)cnn1C	none
CCOc1ccccc1-n1c(SCC(=O)Nc2nccs2)nnc1-c1ccoc1C	none | CHT act confirm inactive | HEK293 MP dye inactive
Cc1ccc(C(=O)COC(=O)CN2C(=O)C3C4CCC(C4)C3C2=O)cc1C (configuration not stated)	none (no result: Bfl-1 A1 inh, CHT allo act, SUMO Mot1 rescue, CHT inh)
CCCCC(=O)OCc1c(-c2cccc(OC)c2)ncc2ccccc12	none (no result: CHT allo act, NALP1 yeast inh, CHT inh)
CCCCN1CC(=O)N2[C@H](c3ccc(OC)cc3)[C@@H]3C(=O)N(CC)C(=O)[C@@H]3[C@]2(Cc2ccccc2)C1=O	none
N#C/C(=N\Nc1c(Cl)cccc1Cl)C(=O)NN	CHT allo act 12 | CHT act confirm 19 | HEK293 MP dye -40
O=S(=O)(Nc1ccc(N2CCCCC2)cc1)c1ccc(F)c(F)c1	none
COc1ccc(C[C@H]2CN3C(=NC[C@H]3Cc3ccccc3)N2CCNC(=O)CCC2CCCCC2)cc1	none | CHT act confirm 32 | HEK293 MP dye inactive
FC(F)Sc1ccc(-n2c(-c3ccc(Cl)cc3)c[n+]3c2CCC3)cc1	CHT allo act 6.3 | CHT act confirm 30 | HEK293 MP dye -35
Cc1cccc(-c2cc3nc(C)cc(NCCCn4ccnc4)n3n2)c1	CHT allo act 9.6 | CHT act confirm 51 | HEK293 MP dye -59
Cn1cc([C@@H]2C[C@H]3CN(Cc4cccc(Cl)c4)C(=O)[C@]34CCCN24)c(-c2ccccc2)n1	none | CHT act confirm 19 | HEK293 MP dye inactive
O=C(COC(=O)c1ccc(C(F)(F)F)cc1)NC(=O)NC1CCCC1	none (no result: Bfl-1 A1 inh, CHT allo act, NALP1 yeast inh, SUMO Mot1 rescue, CHT inh)
CCc1cc(=O)oc2cc(C)cc(OCC(=O)NCC3CCC(C(=O)O)CC3)c12 (configuration not stated)	none
COc1ccc(CN(C)C(=O)CCN=C2NS(=O)(=O)c3ccccc32)c(OC)c1	none (no result: CHT allo act, NALP1 yeast inh, CHT inh)
Cc1nc2cc(NC(=O)N3CCC(c4ccccc4)C3)ccc2n1C (configuration not stated)	none
C(=N\Nc1nn2cnnc2c2ccccc12)/c1ccco1	none (no result: SUMO Mot1 rescue) | CHT act confirm 35 | HEK293 MP dye -28
COC(=O)c1ccc(N2CCN(C)CC2)c(NC(=O)COc2ccc(OC)cc2)c1	CHT allo act 9.2 | CHT act confirm 69 | HEK293 MP dye -65
COc1ccc(OC)c2nc(-c3ccncc3)ccc12	none | CHT act confirm 51.7 | HEK293 MP dye -52
Nc1nonc1C(=O)NCCNCc1cc(Br)ccc1OCc1ccccc1F	none | CHT act confirm 22 | HEK293 MP dye inactive
CCCCCn1c(SCCN2CCOCC2)nc2c1c(=O)[nH]c(=O)n2C	none | CHT act confirm 39 | HEK293 MP dye -37
O=C(C1=C(O)C(=O)N(CCCn2ccnc2)C1c1cccc(Br)c1)c1ccco1 (configuration not stated)	none
